Experimental data published in PubChem BioAssay AID493203 (National Center for Advancing Translational Sciences (NCATS), 2011).
Results filed as inconclusive are left out. Active and inactive are the calls of the source. The call rests on the fitted dose curve; in most records, active means well fitted activation curve with a large enough effect; inconclusive means small, poorly fitted or top-dose-only effect; inactive means flat fitted curve, though single readings scatter.

Assay: qHTS Assay for NPC1 Promoter Activators: Initial hit validation from the primary screen;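 further: reporter driven by the mutant form of the NPC1 promoter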
Text: NIH Chemical Genomics Center [NCGC] NIH Molecular Libraries Probe Production centers Network [MLPCN] MLPCN Grant: MH089375-01A1 Assay Submitter (PI): Yiannis A. Ioannou NCGC Assay Overview: Niemann Pick Type C (NPC) is a rare neurodegenerative lipidosis that is characterized by lipid storage in the endosomal/lysosomal system. Treatment modalities for this devastating disease are currently non-existent due to the severe obstacles associated with accessing the central nervous system with proteins or genes. The majority of mutations causing NPC disease are missense mutations that are distributed throughout the length of the NPC1 protein, with the most prevalent being the I1061T allele. Although NPC1 mutant proteins may be functional, they are typically trapped in the ER due to misfolding. […] We have developed and optimized a cell based luciferase reporter assay in 1536 well format for the identification of up-regulators of the mutant NPC1 promoter. This assay presents data on the validation of hits from the primary screen.
The NPC1 promoter is cloned in front of the luciferase reporter gene, therefore NPC promoter activation results in luciferase expression. Frozen stock of the NPC1 promoter transfected Huh7 cells were obtained from the laboratory of Dr. Yiannis Ioannou (The Mount Sinai School of Medicine, New York, NY). Cells were propagated and maintained at NCGC in medium containing RPMI-1640 supplemented with 10% FBS, 2mM L-glutamine, and 50ug/ml penicillin/streptomycin. Cells were harvested in and plated for assays in OP-MEM I reduced-serum medium supplemented with 10% FBS. The Amplite luciferase reporter gene assay kit was purchased from ABD Bioquest and prepared/stored according to manufacturers recommendations. qHTS Assay Setup: 1. Dispensed 5ul of Huh7 cells stably expressing NPC1-luciferase at a density of 1500 cells per well 1536-well plates. 2. Incubate cells at 37C, 5% CO2, and 95% humidity for 2 hours. 3. Transferred 23nl per well of compound in DMSO solution. 4. Incubated at 37C, 5% CO2, and 95% humidity for 24 hours. 5. Dispensed 3ul per well of Amplite reagent(ABD Bioquest) per well. 6. Incubate at ambient for 10 minutes. 7. Read using the luminescence protocol on the ViewLux plate reader (Perkin Elmer).

SMILES	outcome
CN1CCc2cc3c(c4c2C1Cc1ccccc1-4)OCO3 (stereo unspecified)	inactive
Cc1cccn2c(NCC3CCCO3)c(C(C)C)nc12 (stereo unspecified)	inactive
COc1ccc(C(CC(=O)N2CCC3(CC2)OCCO3)NS(=O)(=O)c2ccc(F)cc2)cc1 (stereo unspecified)	inactive
CCC(=NCc1cccnc1)c1c(O)n(-c2ccccc2)c(=O)[nH]c1=O	inactive
COc1cccc(CCNCc2ccc(SC)cc2)c1	inactive
O=C1c2ccccc2C(=O)N1Cc1nc2ccccc2c(=O)n1-c1cccnc1	inactive
